Measured values: PubChem BioAssay (NCI)
The panel holds about 83,000 compounds, 20% with a hit somewhere; the sample as a whole holds those more often.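 Negative percent growth values reflect cell death: -40 means 40% of the cells present at the start died, and -100 means all died.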 Unmarked numbers belong to inactive results. Calls of active or inactive are those of the source.

Tested on: U251 CNS
Assay: NCI-60 one-dose screen, 48 h (100 = growth as untreated, 0 = no growth, -100 = all killed)
Details: 10 µM unless noted
Method: Growth inhibition of the U251 human tumor cell line is measured as a screen for anti-cancer activity. Cells are grown in 96 well plates and exposed to the test compound for 48 hours. Compounds are tested at a single concentration, which is 10^-5 M for most compounds. The reported endpoint is percent growth (GI% or GIPRCNT), where numbers from 0 - 100% represent growth inhibition, and numbers from -100% - 0 represent cell death. For example, a value of 40 represents 60% growth inhibition. A value of 0 means no net growth occurred over the course of the experiment. A value of -40 indicates 40% of cells at the beginning of the experiment died by the end of the experiment. A value of -100 means all cells are dead at the end of the experiment.
NCI-60 Human Tumor Cell Lines Screen was performed using the standard one-dose NCI protocol, which is described in more detail at https://dtp.cancer.gov/discovery_development/nci-60/default.htm.
Compounds with GIPRCNT values below 10 were considered active. Activity score was based on GIPRCNT using the following formula: […]
Score is 0 for GIPRCNT values of 100 or above, 50 for GIPRCNT values of 0, and 100 for GIPRCNT values of -100.

Compound	growth
CC(=O)Nc1cccc(Nc2nc(N[C@@H](C)c3ccccc3)c3ccccc3n2)c1	14.3%
Cn1ccnc1C(=O)/C=C/c1ccc(CNC(=O)c2ccc(F)cc2)cc1	17.7%
Nc1cc(-c2c[nH]c3ccc(Br)cc23)nc2cc(-c3c[nH]c4ccc(Br)cc34)nn12	-47.8% (active)
COc1cc2nc(Cl)nc(Nc3cccc(C4=Nc5c(N)nc(N)nc5NC(c5ccc(F)cc5)C4)c3)c2cc1OC (stereo not given)	-22% (active)
O=C(NNc1nc2cc(F)ccc2n2cccc12)c1ccncn1	12.9%
COc1ccc([C@H]2[C@H](O)C(=O)N2c2cc(OC)c(OC)c(OC)c2)cc1F	7.47% (active)
Cc1ccc(-n2cc(/C=N/NC(=O)c3nc(N)n[nH]3)c(-c3ccc(S(C)(=O)=O)cc3)n2)cc1	101%
Cc1nc(-c2ccccc2O)ccc1C(=O)N=Nc1c(O)[nH]c2ccc(Br)cc12	103%
N/C(=N\C(N)=N\c1nc2ccccc2s1)c1ccncc1Cl	31.8%
COc1cc(/C=C/C(=O)c2ccc(NC(=O)CSc3nnc(-c4ccc(-c5nc6ccc(Cl)cc6[nH]5)cc4)o3)cc2)cc(OC)c1OC	88.5%
CCO/C=N/C1=C(C#N)C(c2ccc(F)cc2)c2sc3c(CC)cccc3c2O1 (stereo not given)	21.4%
COc1cccc(O)c1/C=C(/C)c1ccc2c(OC)cccc2[o+]1	106%
C=C1CC[C@@H]2[C@]3(C)COC(c4ccccc4)O[C@@H]3CC[C@@]2(C)[C@@H]1C/C=C1/C(=O)OC[C@H]1O (stereo not given in full)	64.2%
CCO/C=N/C1=C(C#N)C(c2ccc(OC)cc2)c2sc3c(C)cccc3c2O1 (stereo not given)	22.1%
Cc1ccc(-n2cc(/C=C/C(=O)c3ccc(O)cc3)c(-c3ccc(S(C)(=O)=O)cc3)n2)cc1	72.3%
C/C(=N\O)[C@H]1C[C@]23CC[C@]4(C)[C@H](CC[C@@H]5[C@@]6(C)CC/C(=N/O)C(C)(C)[C@@H]6CC[C@]54C)[C@H]2[C@H](C)C1(C)OC3	110%
Cc1cc(C(NC(=O)CCCCCNc2cccc3c2C(=O)N(C2CCC(=O)NC2=O)C3=O)c2ccc3c(c2)OC(F)(F)O3)c(O)c2ncccc12 (stereo not given)	33.6%
NS(=O)(=O)c1ccc(Nc2nc(N/N=C/CCc3ccccc3)nc(Nc3ccccc3)n2)cc1	104%
Cc1ccc(C(=O)NN2C(=O)/C(=C/C=C/c3ccco3)SC2=S)cc1	98.7%
O=C1[C@@H]2Cc3c([nH]c4ccccc34)[C@H](c3c(Cl)cccc3Cl)N2C(=O)CN1C1CCN(CC2CCCCC2)CC1	42.8%

Compound	growth
O=c1[nH]c2ccccc2cc1CSc1ccccc1Nc1nccc(-c2ccc(Cl)cc2)n1	104%
Cc1c(Cl)cccc1S(=O)(=O)Nc1ccc2c(c1)C(=O)N(C1CCC(=O)NC1=O)C2=O (stereo not given)	95.6%
COc1c(N2CC3CCCNC3C2)c(F)cc2c(=O)c(C(=O)N/N=C/c3ccc(Br)cc3)cn(C3CC3)c12 (stereo not given)	86.9%
C=CCn1c(SCC(=O)Nc2ccc(C(=O)/C=C/c3ccc(Br)cc3)cc2)nnc1-c1c[nH]c2ccccc12	87.9%
CCN(CC)c1cn(-c2ccc(S(N)(=O)=O)cc2)nn1	100%
C#Cc1ccc(C(=O)NCc2ccc(/C=C/C(=O)c3nccn3C)cc2)cc1	17.3%
COc1cc2oc(-c3cccc(NC(=O)c4cc(N)ccc4Cl)c3)cc(=O)c2c(OC)c1OC	101%
COc1cc(-c2nn(C(C)(C)C)cc2-c2ccnc(NCCCNS(=O)(=O)c3ccc(C)cc3)n2)ccc1Cl	92.3%
Clc1nc2ccccc2nc1-c1nnc(C2CCCCC2)o1	97.9%
N#C/C(=C\c1ccc(-c2ccc(Cl)cc2Cl)o1)c1ccc(F)cc1	98.5%
CCn1c(SCC(=O)Nc2cccc(C(=O)/C=C/c3ccccc3Cl)c2)nc2ccccc2c1=O	73.4%
O=C(CN1CCN(c2cc(=O)n(-c3ccccc3)c3ccccc23)CC1)Nc1ccc(F)cc1	80.2%
CN(C)C(=O)c1cc(-c2ccc3ncnc(NCc4ccccc4)c3c2)cnc1N	99%
C#C[C@]1(O)CC[C@H]2[C@@H]3CC=C4c5sc(-c6ccc(C)cc6)nc5CC[C@]4(C)[C@H]3CC[C@@]21C	8.46% (active)
Nc1ncc(-c2ccc3ncnc(Nc4cccc(Cl)c4F)c3c2)cn1	67.9%
COc1ccc(C2CC(c3cccc(Nc4nc(Cl)nc5cc(OC)c(OC)cc45)c3)=Nc3c(N)nc(N)nc3N2)cc1 (stereo not given)	16.9%
C[C@@H](Nc1c(C#N)cnc2ccc(-c3cnc(Cl)c(NS(C)(=O)=O)c3)cc12)c1ccccc1	15.2%
O=C1[C@H]2Cc3c([nH]c4ccccc34)[C@@H](c3c(Cl)cccc3Cl)N2C(=O)CN1C1CCN(CC2CCCCC2)CC1	89.1%
COc1ccc(S(=O)(=O)NCCCNc2nccc(-c3[nH]c(-c4ccccc4)nc3-c3ccc(Cl)c(O)c3)n2)cc1	83.3%
O=C(CCC(=O)N1CCOCC1)OCCCCCCSc1ccc([N+](=O)[O-])c2nonc12	-29.8% (active)
